PubChem BioAssay (Tox21)
“And” between values parts separate entries of the source, which are not always exact repeats. Identical values can stand only once. Inconclusive results are not listed. Where a call stands in place of a potency, no number is given. Some compounds were tested as several samples or in several runs, with calls that do not always agree. The source made the active and inactive calls. Calls come from the whole dose curve; as a rule, active = well fitted curve in the direction sought with a large enough effect in the repeat runs; inconclusive = weak or mixed curves; inactive = no such curve, though single readings can be large; an effect the other way counts as inactive or inconclusive.
Potency is the fitted concentration of half-maximal effect.

Experiment: qHTS assay to identify small molecule antagonists of the thyroid receptor (TR) signaling pathway - cell viability counter screen (AID 743064); note: nearly all actives have a fitted effect of over 50% in size
Settings: GH3.TRE-Luc viability, CellTiter-Fluor, 24 h; series mostly up to 70.3 µM
Outline: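 GH3.TRE-Luc cells, 4 h pre-plating; cpd + T3 1 nM final; 37 °C 23.5 h; CellTiter-Fluor 30 min; fluorescence read.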
For `CCCCCCCCCCOC(=O)c1ccccc1C(=O)OCCCCCCCCCC`, the Potency was “inactive”. For `CCC(COC(=O)c1cc(OC)c(OC)c(OC)c1)(c1ccccc1)N(C)C` (stereo not given), the Potency was “inactive”. For `Cc1cc(=O)[nH]o1`, the Potency was “inactive”. For `C=CC(C)=O`, the Potency was “inactive”. For `O=C1C(=O)c2cccc3cccc1c23`, the Potency was “inactive”. In the case of `S=C=NCc1ccccc1`, the Potency is reported as “inactive”. In the case of `C=CC(=O)OC(C)(C)C`, the Potency is reported as “inactive”. In the case of `CC(O)(CS(=O)(=O)c1ccc(F)cc1)C(=O)Nc1ccc(C#N)c(C(F)(F)F)c1` (stereo not given), the Potency is reported as “inactive”. With `COc1c(C(C)(C)C)cc([N+](=O)[O-])c(C)c1[N+](=O)[O-]` the Potency was “inactive”. In the case of `Clc1ccc(C2(Cn3cncn3)CC(Br)CO2)c(Cl)c1` (stereo not given), the Potency is reported as “inactive”. With `CCn1cc[n+](C)c1` the Potency was “inactive”. For `Cl/C=C\C[N+]12CN3CN(CN(C3)C1)C2`, the Potency was “inactive”. With `Cc1c(F)c(F)c(COC(=O)C2C(/C=C(\Cl)C(F)(F)F)C2(C)C)c(F)c1F` (stereo not given) the Potency was “inactive”. With `O=C(CBr)OCc1ccccc1` the Potency was “inactive”. In the case of `N#Cc1ccc(Cl)cc1`, the Potency is reported as “inactive”. In the case of `ClCCCCBr`, the Potency is reported as “inactive”. With `CCOP(=S)(OCC)Oc1cc(Cl)c(Br)cc1Cl` the Potency was “inactive”. In the case of `O=C(O)CC(Cl)C(=O)O` (stereo not given), the Potency is reported as “inactive”. In the case of `C(=NC1CCCCC1)=NC1CCCCC1`, the Potency is reported as “inactive and 27.3 µM (active)”. For `CCOP(=S)(OCC)Oc1nc(Cl)c(Cl)cc1Cl`, the Potency was “inactive”. For `NC(=O)C(Cl)(Cl)Cl`, the Potency was “inactive”. For `COP(=S)(OC)Oc1cc(Cl)c(I)cc1Cl`, the Potency was “inactive”.

Experiment: qHTS assay to identify small molecule antagonists of the thyroid receptor (TR) signaling pathway (AID 743065); note: nearly all actives have a fitted effect of over 55% in size
Settings: GH3.TRE-Luc, T3-stimulated luciferase inhibition, 23.5 h; series mostly up to 70.3 µM
Outline: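 Antagonism measured as loss of luciferase signal in GH3 cells stably carrying a TRE-luciferase reporter, co-treated with compound and T3 (1 nM final) for 23.5 h at 37 C. Viability was read in the same well by CellTiter-Fluor.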
In the case of `CC1(C)CCC(Cc2ccc(Cl)cc2)C1(O)Cn1cncn1` (stereo not given), the Potency is reported as 61.1 µM (active). With `CCOP(=O)(OCC)SCCSCC` the Potency was “inactive”. For `Clc1cc(C(Cl)(Cl)Cl)cnc1Cl`, the Potency was 38.6 µM (active). In the case of `CCOP(=O)(OCC)O/C(=C/Cl)c1ccc(Cl)cc1Cl`, the Potency is reported as 29.8 µM (active) and 61.1 µM (active). For `BrCCCCBr`, the Potency was “inactive”. In the case of `O=C(NCc1cccnc1)Nc1ccc([N+](=O)[O-])cc1`, the Potency is reported as 68.6 µM (active). For `CCOP(=S)(Oc1ccc([N+](=O)[O-])cc1)c1ccccc1` (stereo not given), the Potency was “inactive”. With `O=C(OC1CCCCC1)c1ccccc1C(=O)OC1CCCCC1` the Potency was 72.3 µM (active). With `COP(=O)(OC)O/C(=C/Cl)c1cc(Cl)c(Cl)cc1Cl` the Potency was 28.8 µM (active). In the case of `O=C(O)C(F)(F)C(F)(F)C(F)(F)C(F)(F)C(F)(F)C(F)(F)C(F)(F)C(F)(F)C(F)(F)F`, the Potency is reported as “inactive”. In the case of `COc1nn(CSP(=S)(OC)OC)c(=O)s1`, the Potency is reported as 68.6 µM (active). With `COP(=S)(Oc1cc(Cl)c(Br)cc1Cl)c1ccccc1` (stereo not given) the Potency was 61.1 µM (active). In the case of `CCCN(CCC)c1c([N+](=O)[O-])cc(S(C)(=O)=O)cc1[N+](=O)[O-]`, the Potency is reported as “inactive”.
